# Source: PubChem
# A selection: hits, their analogues and other compounds. The true share with any hit is near 5.4%.
# aDG glyco act = activators of alpha-DG glycosylation, primary screen, uHTS, Pro5-aDG cells, AlphaScreen; alpha-DG glycosylation AlphaScreen (IIH6); 0% Pro5, 100% B10-LARGE cell signal; activation, % at 10 µM; actives 0.22% (n = 360,000); AID 624168, 2012;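 active = activation of at least 8% versus controls, or a plate z-score of at least 8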;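 note: Pro5 are CHO cells carrying HIG-tagged alpha-DG that lacks glycosylation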
# PHOSPHO1 inh = PubChem AID 1565; recombinant PHOSPHO1, absorbance phosphatase assay; actives 1.1% (n = 290,000); Phosphoethanolamine/phosphocholine phosphatase (Homo sapiens), Q8TCT1; inhibition, % at 13.3 µM; in the data active = inhibition above about 60%
# Target sequence (Q8TCT1 whole entry, looked up): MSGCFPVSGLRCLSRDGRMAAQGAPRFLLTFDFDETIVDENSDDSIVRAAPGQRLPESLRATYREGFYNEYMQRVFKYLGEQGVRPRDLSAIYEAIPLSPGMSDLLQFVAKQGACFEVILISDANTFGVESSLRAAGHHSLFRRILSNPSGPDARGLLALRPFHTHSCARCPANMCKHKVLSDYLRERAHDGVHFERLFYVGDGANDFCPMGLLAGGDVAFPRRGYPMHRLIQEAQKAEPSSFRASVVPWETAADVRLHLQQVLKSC
# ALR H2O2 inh = inhibitors of human ALR sulfhydryl oxidase, primary screen, biochemical, H2O2 detection, HRP-luminol luminescence, single point. inhibition, % (test concentration not listed). actives 3.8% (n = 290,000). purified ALR, DTT oxidation. AID 485317, 2010;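 active = mean replicate inhibition above about 79%, with every replicate also reaching it, limit read from the data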
# Target sequence (P55789 whole entry, looked up): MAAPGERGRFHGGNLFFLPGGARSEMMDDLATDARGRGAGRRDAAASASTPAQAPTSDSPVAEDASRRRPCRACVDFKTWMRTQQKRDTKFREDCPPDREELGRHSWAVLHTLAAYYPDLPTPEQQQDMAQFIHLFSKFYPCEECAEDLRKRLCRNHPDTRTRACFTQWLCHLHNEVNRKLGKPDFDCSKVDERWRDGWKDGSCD
# A3G deaminase = APOBEC3G DNA deaminase inhibitors, primary screen, biochemical, fluorescence, single-stranded DNA substrate, uHTS; recombinant A3G, ssDNA deamination FAM/TAMRA fluorescence; inhibition, % at 20 µM; actives 0.28% (n = 330,000);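 active = inhibition of at least 40% at 20 µM, with no more than 30% in the related APOBEC3A deaminase screen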
# A3A deaminase = APOBEC3A ssDNA deaminase inhibitors, primary screen, selectivity assay for APOBEC3G inhibitor project, biochemical, FAM/TAMRA oligo cleavage fluorescence; DNA dC->dU-editing enzyme APOBEC-3A (Homo sapiens), P31941; recombinant A3A, FAM/TAMRA ssDNA deamination fluorescence; inhibition, % at 20 µM; actives 0.41% (n = 330,000); AID 493011, 2011;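 active = at least 40% inhibition at 20 µM here, with at most 30% in a related deaminase screen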
# rCAG RNA binder = binders of r(CAG) RNA repeats, primary screen, biochemical, fluorescence; r(CAG) RNA repeat, TO-PRO-1 dye displacement fluorescence; actives 1.3% (n = 370,000); inhibition, % at 3 µM; AID 651821, 2012;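 active = inhibition above the plate cutoff, the mean of all test compounds on that plate plus 3 SD, cut at about 35% in these data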;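 note: higher means more dye released from RNA so lower well fluorescence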
# rCAG bind conf = small molecules binding CAG repeat RNA – biochemical, fluorescence, confirmation; shares compounds with rCAG RNA binder; r(CAG) RNA repeat, TO-PRO-1 dye displacement fluorescence; inhibition, % at 3 µM; actives 70% (n = 4,300);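 active = inhibition above a per-plate cutoff, the mean inhibition of sample wells plus 3 SD, cut at about 35% in these data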;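 note: loss of TO-PRO-1 fluorescence as compound displaces dye from 1x1 AA loop RNA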
# dCAG dye counter = displacement of TO-PRO-1 from CAG DNA duplex, counter-screen for rCAG RNA repeat binder project, biochemical, fluorescence, TO-PRO-1 dye, d(CAG) DNA oligo; shares compounds with rCAG RNA binder; d(CAG) DNA oligo TO-PRO-1 dye displacement; inhibition, % at 3 µM; actives 94% (n = 4,300); AID 652068, 2013;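 active = inhibition above its plate's cutoff, the mean test-well inhibition plus 3 SD, cut at about 4.8% in these data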;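 note: hits displace the dye from DNA and so lower well fluorescence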
# DNA CAG DR = inhibitors of DNA CAG/GTC TO-PRO-1 complex, dose response, counter-screen for rCAG RNA repeat binder project, biochemical, fluorescence, TO-PRO-1 dye; shares compounds with rCAG RNA binder; DNA CAG/GTC duplex TO-PRO-1 dye displacement fluorescence; IC50, µM; actives 20% (n = 250); AID 686960, 2013; in the data active = IC50 below about 10 µM
# Hits are given with their value; n = inactive; x = not tested or not shown.
SMILES,aDG glyco act,PHOSPHO1 inh,ALR H2O2 inh,A3G deaminase,A3A deaminase,rCAG RNA binder,rCAG bind conf,dCAG dye counter,others
CC(C)OC(=O)[C@@H](Cc1ccccc1)N[C@H](/C=C/c1ccccc1)[C@@H](O)Cc1ccccc1,x,x,x,x,x,n,x,x,
CCOc1ccc2c(c1)c(N=Nc1cccc(C(=O)O)c1)c(O)n2C,n,n,n,n,n,n,x,x,
CCOC(=O)C1=C(C)N=c2s/c(=C\c3ccc(OCC(=O)O)cc3)c(=O)n2C1c1ccccc1 (configuration not stated),n,n,98.3,n,n,74.7,76.6,34.9,
COc1ccc(-c2csc(NS(=O)(=O)c3ccc([N+](=O)[O-])cc3)n2)cc1,n,n,n,n,n,70,57,23,
CCOc1ccc(NC(=O)COC(=O)CCCc2c[nH]c3ccccc23)cc1,n,n,n,n,n,n,x,x,
O=C(NCc1ccco1)c1sc(=S)n2c1[nH]c(=O)c1ccccc12,n,n,98,n,n,62,66,22,
COc1ccc(C(=O)n2nc(C)cc2C)cc1Br,n,n,n,n,n,n,x,x,
CCC(C)[C@H](NC(=O)Nc1ccc(C)cc1C)C(=O)O (some centres not stated),n,n,n,n,n,64.0,n,n,
COc1cc(Nc2cc(C)n(-c3cc(OC)cc(OC)c3)c(=O)c2)cc(OC)c1,x,x,x,x,x,n,x,x,
CCN(CC)S(=O)(=O)c1ccc(C(=O)Nc2nnc(NC(=S)Nc3ccccc3)s2)cc1,n,n,n,n,n,61,64,33,
COc1ccccc1N1CCN(S(=O)(=O)c2ccc3c(c2)CCC(=O)N3)CC1,x,x,x,x,x,n,x,x,
COc1ccc(-c2nc(CSCC(=O)NC3CCCc4ccccc43)c(C)o2)cc1OC (configuration not stated),n,n,x,n,n,n,x,x,
COc1ccc(-c2csc(Nc3ccc(S(=O)(=O)Nc4cc(C)on4)cc3)n2)cc1,n,n,98,n,n,73,72,36,
Cc1occc1-c1nnc(SCC(=O)Nc2ccncc2)n1-c1ccccc1,x,x,x,x,x,n,x,x,
COc1ccccc1-n1c(SCC(=O)O)nc2c(sc(=S)n2-c2ccc(Cl)c(C)c2)c1=O,n,n,n,n,n,66,60,24,
O=C(O)CC/C(=C/c1cccc(NC(=O)c2ccccc2Cl)c1)c1nc2ccccc2s1,n,x,x,x,x,71,75,40,
CCn1c(CCCc2ccc(OC)c(C)c2)n[nH]c1=S,n,n,n,n,n,n,x,x,
COc1cc(/C=C2/C(=O)c3cccc([N+](=O)[O-])c3C2=O)c(Br)cc1O,n,n,x,x,x,60,89,62,
COc1cccc(C(=O)NCCNC(=O)c2ccco2)c1,n,n,n,n,n,n,x,x,
CC1(C(=O)NS(=O)(=O)c2cccc(Cl)c2)CCN1C(=O)Cc1ccc(-c2ccccc2)cc1 (configuration not stated),n,x,x,x,x,74,68,29,
CCCCCNC(=O)c1ccc2c(=O)[nH]c3c(C(=O)NCC4CCCO4)sc(=S)n3c2c1 (configuration not stated),n,n,n,n,n,59,86,62,
COc1ccccc1N1CCN(C(=O)c2ccc(Br)o2)CC1,n,x,x,n,n,n,x,x,
O=C1c2ccccc2-c2n[nH]c(=O)c3ccc(N4CCCCC4)c1c23,n,n,n,n,n,37,n,6.8,
CC1(C(=O)NS(=O)(=O)c2cccc(Cl)c2)CCN1C(=O)C1(c2ccc(Cl)cc2)CCC1 (configuration not stated),n,x,x,x,x,61.2,67.5,18.0,
CCOC(=O)[C@]12CCCCC/C=C\1N(Cc1ccc(OC)cc1)C(=O)[C@H]2CC(=O)N1CCN(C(=O)C2CC2)CC1,x,x,x,x,x,n,x,x,
SMILES,aDG glyco act,PHOSPHO1 inh,ALR H2O2 inh,A3G deaminase,A3A deaminase,rCAG RNA binder,rCAG bind conf,dCAG dye counter,others
O=C(Nc1nnc(-c2ccco2)o1)c1ccc(Br)s1,n,x,x,x,x,n,x,x,
CCn1c2ccccc2c2cc(C=Nn3c(-c4ccccn4)n[nH]c3=S)ccc21,x,x,x,x,x,n,x,x,
O=[N+]([O-])c1ccc(Cl)c(CN2CCCCCC2)c1,n,x,x,n,n,n,x,x,
O=C(ONC(=O)C1C2C=CC(C2)C1C(=O)NOC(=O)c1ccccc1)c1ccccc1 (configuration not stated),n,x,x,x,x,n,x,x,
C=CCN(c1ccccc1)S(=O)(=O)c1cc2c(cc1C)NC(=O)CO2,n,n,n,n,n,n,x,x,
NCCNC(=O)Cn1c(=O)c2c3c(sc2n(Cc2ccccc2)c1=O)CCCC3,n,n,x,n,n,n,x,x,
O=S(=O)(Nc1ccccc1N1CCCCC1)c1ccc(Cl)s1,n,n,n,n,n,n,x,x,
Oc1cc(O)cc(C=Cc2ccc(O)c(O)c2)c1,x,x,x,x,x,38.1,n,14.7,
COc1ccc(NC(=O)c2ccccc2-c2ccccc2C(=O)O)cc1,n,n,x,n,n,n,x,x,
O=C(O)c1cc(S(=O)(=O)N(Cc2ccccc2)c2ccc(Cl)cc2)ccc1Cl,n,n,n,n,n,54.2,43.0,9.8,
COc1ccc(NS(=O)(=O)c2c(F)cc(F)c(Cl)c2F)cc1S(=O)(=O)N1CCCCC1,n,n,n,n,n,40,36,11,
O=C(O)Cn1cc(/C=N/Nc2ccc([N+](=O)[O-])cn2)c2ccccc21,n,n,99.0,n,n,37.4,n,7.5,
O=C(Cn1nnc(-c2cc(C(F)(F)F)cc(C(F)(F)F)c2)n1)NNC(=S)Nc1ccc(Cl)cc1,n,n,x,n,n,66,53,21,
O=C(O)CCn1cc(/C=C/C(=O)c2ccc(Cl)cc2)c(-c2ccc(Br)cc2)n1,n,n,97.5,x,x,58.9,84.1,49.2,
Cc1cccc(S(=O)(=O)NC(=O)C2(C)CCN2C(=O)C2(c3ccc(Cl)cc3)CCC2)c1 (configuration not stated),n,x,x,x,x,42.0,41.8,10.6,
